# Where “and” joins values, the source holds several entries; their conditions need not be identical. Equal values may be shown once. Records with an inconclusive call do not appear. Where a call stands in place of a potency, no number is given. Calls of active or inactive are those of the source. Unless noted, the call rests on the fitted dose curve; in most records, active means well fitted curve in the direction sought with a large enough effect; inconclusive means small, poorly fitted or top-dose-only effect, or another doubt; inactive means no such curve, though single readings can be large; an effect the other way counts as inactive or inconclusive.
# What was measured:
# [1] = Cell Viability - SK-N-SH (AID 435; calls by dose curve;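 further: potency means the concentration at half of the fitted maximal effect; compound exposure lasted 40 h at 37 °C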); conditions: SK-N-SH neuroblastoma cell viability qHTS
# Summary of the method: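 Luminescent ATP signal served as the viability read-out after 40 hours of compound treatment of human neuroblastoma SK-N-SH cells. Concentration-response data, scaled between DMSO and 100 uM tamoxifen, gave AC50 values by standard Hill modeling.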
# [2] = Cell Viability - N2a (AID 540); conditions: N2a mouse neuroblastoma cell viability; activity change, negative = cytotoxicity: at 92.2 µM (top of the series);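 further: cells exposed to compound for 40 h at 37 °C; nearly all actives have a fitted effect of over 45% in size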
# Summary of the method: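 First, 1500 N2a cells per well incubate 5 hr at 37 °C; next, compounds are added and incubated 40 hr at 37 °C; finally CellTiter-Glo is added and luminescence read after 20 min, with AC50 derived by Hill modeling.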
# [3] = Cell Viability - H-4-II-E (AID 543); conditions: H-4-II-E rat hepatoma viability; series mostly up to 92.2 µM; further: nearly all actives have a fitted effect of over 35% in size
# Summary of the method: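 Here, cytotoxicity is measured in the rat hepatoma line H-4-II-E as loss of intracellular ATP after 40 hr compound treatment, detected by luciferase luminescence.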
# [4] = Cell Viability - Renal Proximal Tubule (AID 545); conditions: renal proximal tubule cells viability, primary cells of rat origin; activity change, negative = cytotoxicity: at 91.7 µM (top of the series); further: nearly all actives have a fitted effect of over 40% in size
# Summary of the method: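 Luminescent ATP signal (CellTiter-Glo) served as the viability read-out after 40 hr compound exposure of freshly isolated rat proximal tubule cells at 37 °C. Concentration-dependent ATP loss was fitted with the Hill equation to give AC50.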
# [5] = Cell Viability - LYMP2-001 (AID 921); conditions: LYMP2-001 lymphoblastoid cell viability; series mostly up to 92.2 µM;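 further: cells exposed to compound for 24 h at 37 °C; nearly all actives have a fitted effect of over 70% in size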; further: potency means the concentration at half of the fitted maximal effect
# Summary of the method: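 Steps: seed 2500 lymphoblastoid cells/well; 5 hr, 37 C; add compound; 24 hr, 37 C; CellTiter-Glo reagent, 30 min room temperature; read luminescence. Concentration-response modeled by Hill equation for AC50.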
# [6] = MultiTox-Fluor Cytotoxicity Assay - LYMP1-001 - Live Cells (AID 947); conditions: LYMP1-001 lymphoblastoid cells, live-cell protease fluorescence viability; series mostly up to 92.2 µM
# [7] = Cell Viability - LYMP2-005 (AID 967); conditions: LYMP2-005 lymphoblastoid cell viability; series mostly up to 92.2 µM;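 further: cells exposed to compound for 24 h at 37 °C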
# Summary of the method: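 Acute cytotoxicity is scored as a concentration-dependent drop in intracellular ATP in human lymphoblastoid LYMP2-005 cells after 24 h compound treatment. ATP is quantified by luciferase luminescence, and AC50 is derived by Hill-equation modelling.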
# [8] = Cell Viability - LYMP2-009 (AID 968); conditions: LYMP2-009 lymphoblastoid cell viability; series mostly up to 92.2 µM;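 further: cells exposed to compound for 24 h at 37 °C; nearly all actives have a fitted effect of over 55% in size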
# [9] = Cell Viability - LYMP2-015 (AID 971); conditions: LYMP2-015 lymphoblastoid cell viability; series mostly up to 92.2 µM; further: nearly all actives have a fitted effect of over 55% in size
# Summary of the method: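 Acute toxicity was scored as a concentration-dependent drop in intracellular ATP in lymphoblastoid cells after 24 hr compound exposure in complete medium. Detection used CellTiter-Glo luciferase luminescence.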
# [10] = Cell Viability - LYMP2-017 (AID 972); conditions: LYMP2-017 lymphoblastoid cell viability; series mostly up to 92.2 µM;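 further: cells exposed to compound for 24 hours at 37 °C; nearly all actives have a fitted effect of over 55% in size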; further: potency means the concentration at half of the fitted maximal effect
# Summary of the method: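 Steps: plate 2500 lymphoblastoid cells per well; incubate 5 hr at 37 C; add compound across a concentration series and incubate 24 hr at 37 C; add CellTiter-Glo and read luminescence after 30 min at room temperature; fit Hill curves for AC50.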
# [11] = Cell Viability - LYMP2-006 (AID 978); conditions: LYMP2-006 lymphoblastoid cell viability, qHTS; series mostly up to 92.2 µM;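 further: cells exposed to compound for 24 hours; nearly all actives have a fitted effect of over 60% in size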; further: potency means the concentration at half of the fitted maximal effect
# Summary of the method: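 Cells are seeded at 2500 per well and rested 5 hr at 37 C. Compounds are added across a concentration series for 24 hr at 37 C, after which ATP is quantified by luciferase luminescence.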
# [12] = Cell Viability - LYMP2-010 (AID 981); conditions: LYMP2-010 lymphoblastoid cell viability, qHTS; series mostly up to 92.2 µM;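 further: cells exposed to compound for 24 hours at 37 °C; nearly all actives have a fitted effect of over 55% in size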; further: potency means the concentration at half of the fitted maximal effect
# Summary of the method: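 Acute toxicity is scored as a concentration-dependent loss of cellular ATP in human lymphoblastoid cells after 24 hr compound exposure in complete medium. Tetraoctylammonium bromide is the positive control.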
# [13] = qHTS assay for small molecule agonists of retinoid X receptor alpha signaling (AID 588544); conditions: HEK293T RXRa-UAS-bla, beta-lactamase reporter, 18 h; 530 nm emission
# [14] = target: Thyroid hormone receptor beta (Homo sapiens) (UniProt P10828); test: qHTS assay for small molecule agonists of thyroid hormone receptor beta signaling (AID 588545; calls by dose curve); conditions: TR-UAS-bla GripTite HEK 293, beta-lactamase ratio, agonist mode, 18 h; series mostly up to 76.7 µM
# Summary of the method: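 Efficacy and EC50 values derive from Hill fits of qHTS titration data, normalized to 10 nM T3 and DMSO-only wells. HEK 293 reporter cells were stimulated for 18 hrs at 37 C, with beta-lactamase activity measured by CCF4 fluorescence.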
# [15] = target: Thyroid hormone receptor beta (Homo sapiens) (UniProt P10828); test: qHTS assay for small molecule antagonists of thyroid hormone receptor beta signaling (AID 588547; active means well fitted inhibition curve with a large enough effect in the signal ratio, with a control signal flat, not every such curve was filed as active; the % refers to the signal ratio;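 further: cells stimulated with 0.4 nM T3 agonist during compound exposure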); conditions: TR-UAS-bla HEK293, beta-lactamase ratio, antagonist mode, 18 h
# Summary of the method: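 TR-UAS-bla GripTite HEK293 cells in 2% charcoal/dextran FBS medium; compounds 0.59 nM to 92 uM with T3 at 0.4nM final, 18 h at 37 C. Beta-lactamase read by CCF4 fluorescence (460/530 nm); Hill fits gave IC50 and efficacy.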
# [16] = qHTS assay for small molecule disruptors of the mitochondrial membrane potential - 1 hr assay (AID 651754; calls by dose curve; further: nearly all actives have a fitted effect of over 35% in size; further: potency means the concentration at half of the fitted maximal effect); conditions: series mostly up to 92.2 µM
# Summary of the method: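 Steps: seed HepG2 cells and let attach overnight; pin-transfer compound or vehicle; incubate 1 hr at 37C; add Mito-MPS dye for 30 min; read two-channel fluorescence for monomer and aggregate forms.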
# [17] = qHTS assay for small molecule disruptors of the mitochondrial membrane potential - 5 hr assay (AID 651755; calls by dose curve; further: nearly all actives have a fitted effect of over 40% in size); conditions: JC-1-type ratio dye; series mostly up to 92.2 µM
# Summary of the method: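 HepG2 cells (2,000/well), attached overnight, exposed to compound 5 hr at 37C, then Mito-MPS dye 30 min. Fluorescence read for monomers (490/535 nm) and aggregates (540/590 nm).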
# [18] = qHTS assay for small molecule agonists of the antioxidant response element (ARE) signaling pathway measured by Nrf2-dependant transcriptional activity (AID 720636; active means well fitted curve in the direction sought with a large enough effect in the repeat runs; an effect the other way counts as inactive or inconclusive;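 further: HepG2 cells with an ARE-driven luciferase reporter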); conditions: ARE-luc HepG2, Nrf2 luciferase reporter, 16 h; series mostly up to 92.4 µM
# Summary of the method: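 Cells: ARE-luc HepG2 with Nrf2-responsive luciferase. Medium contained 1% dialyzed FBS. Compound exposure lasted 16 hr at 37 C and 5% CO2, followed by ONE-Glo luciferase detection.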
# [19] = target: Nuclear receptor subfamily 1 group I member 2 (Rattus norvegicus) (UniProt Q9R1A7); test: qHTS assay for small molecule activators of the rat pregnane X receptor (rPXR) signaling pathway (AID 651751; call rule not given here); conditions: rPXR reporter cells, luciferase (One-Glo), 24 h
# [20] = MultiTox-Fluor Cytotoxicity Assay - LYMP1-002 - Dead Cells (AID 960); conditions: LYMP1-002 lymphoblastoid cells, dead-cell protease fluorescence; series mostly up to 46.1 µM; further: nearly all actives have a fitted effect of over 60% in size; further: potency means the concentration at half of the fitted maximal effect
# Summary of the method: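 Acute cytotoxicity in a human lymphoblastoid line is scored as rising dead-cell protease signal after 16 hr exposure at 37 C, measured fluorometrically (485/520).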
# Sequence of Nuclear receptor subfamily 1 group I member 2 (Rattus norvegicus) (Q9R1A7 whole entry, looked up): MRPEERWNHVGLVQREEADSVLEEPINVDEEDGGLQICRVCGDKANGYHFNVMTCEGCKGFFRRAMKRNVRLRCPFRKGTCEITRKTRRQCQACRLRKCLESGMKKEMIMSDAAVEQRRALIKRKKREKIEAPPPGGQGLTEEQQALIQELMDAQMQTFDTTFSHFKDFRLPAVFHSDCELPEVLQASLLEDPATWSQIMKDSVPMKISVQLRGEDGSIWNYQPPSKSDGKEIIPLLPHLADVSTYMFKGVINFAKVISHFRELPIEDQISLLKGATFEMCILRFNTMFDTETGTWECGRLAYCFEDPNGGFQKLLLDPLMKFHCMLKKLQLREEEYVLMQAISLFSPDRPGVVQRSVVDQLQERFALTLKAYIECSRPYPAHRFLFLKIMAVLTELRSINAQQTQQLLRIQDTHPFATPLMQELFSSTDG
# Sequence of Thyroid hormone receptor beta (Homo sapiens) (P10828 whole entry, looked up): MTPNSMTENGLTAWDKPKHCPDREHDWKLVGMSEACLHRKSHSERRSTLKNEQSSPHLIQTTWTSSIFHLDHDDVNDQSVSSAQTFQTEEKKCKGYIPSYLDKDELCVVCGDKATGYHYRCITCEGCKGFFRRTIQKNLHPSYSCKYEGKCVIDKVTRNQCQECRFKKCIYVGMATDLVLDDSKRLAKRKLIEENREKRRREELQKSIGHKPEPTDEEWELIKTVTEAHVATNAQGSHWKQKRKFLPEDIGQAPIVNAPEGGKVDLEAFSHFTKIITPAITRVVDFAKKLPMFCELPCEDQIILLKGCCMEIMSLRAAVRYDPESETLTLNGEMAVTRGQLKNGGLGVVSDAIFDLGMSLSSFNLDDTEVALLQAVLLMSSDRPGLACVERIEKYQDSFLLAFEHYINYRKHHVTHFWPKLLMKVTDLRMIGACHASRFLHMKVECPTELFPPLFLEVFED
SMILES,Potency [1],"activity change, negative = cytotoxicity [2]",Potency [3],Potency [4],Potency [5],Potency [6],Potency [7],Potency [8],Potency [9],Potency [10],Potency [11],Potency [12],max response [13],Potency [14],activity change % (negative = inhibition) [15],Potency [16],Potency [17],Potency [18],max response [19],Potency [20]
CCCCCCN,> 92 µM (inactive),-7.51% (inactive),inactive,inactive,inactive,inactive,inactive,inactive,inactive,inactive,inactive,inactive,-10.9%,inactive,-5.98% (inactive),inactive,inactive,inactive,-1.94% (inactive),–
C/C=C1/C(=O)C[C@H]2[C@@H]3CCC4=CC(=O)CC[C@]4(C)[C@H]3CC[C@]12C,–,–,–,–,50.1 µM (active),–,inactive,–,–,50.1 µM (active),50.1 µM (active),39.8 µM (active),–,inactive,–,inactive,inactive,–,–,31.6 µM (active)
c1ccc(COCc2ccccc2)cc1,> 92 µM (inactive),-4.56% (inactive),inactive,inactive,inactive,inactive,inactive,inactive,inactive,inactive,inactive,inactive,-5.39%,inactive,-18.1% (inactive),inactive,inactive,inactive,4.39% (inactive),inactive
Cc1ccccc1OCC1CO1 (stereo unspecified),> 92 µM (inactive),-6.29% (inactive),inactive,inactive,inactive,inactive,inactive,inactive,inactive,inactive,inactive,inactive,14.4%,–,-11% (inactive),inactive,inactive,inactive,0.751% (inactive),inactive
CC(=O)Nc1cccc(C)c1,–,-6.73% (inactive),inactive,inactive,inactive,inactive,–,inactive,inactive,inactive,inactive,inactive,-8.8%,–,–,inactive,inactive,inactive,-0.307% (inactive),inactive
C[Si](C)(C)Cl,> 92 µM (inactive),-6.55% (inactive),inactive,inactive,inactive,–,inactive,inactive,inactive,inactive,inactive,inactive,8.09%,inactive,-7.14% (inactive),inactive,inactive,inactive,1.16% (inactive),inactive
C=CC1CO1 (stereo unspecified),> 92 µM (inactive),2.77% (inactive),inactive,inactive,inactive,inactive,inactive,inactive,inactive,inactive,inactive,inactive,-16.9%,inactive,4.27% (inactive),inactive,inactive,inactive,4.12% (inactive),inactive
CCCCCCCCC1CO1 (stereo unspecified),> 92 µM (inactive),-1.38% (inactive),inactive,inactive,inactive,–,inactive,inactive,inactive,inactive,inactive,inactive,-17.5%,inactive,2.22% (inactive),inactive,inactive,inactive,-2.96% (inactive),inactive
CCCCOC(=O)COc1ccc(Cl)cc1Cl,> 92 µM (inactive),7.15% (inactive),inactive,inactive,inactive,inactive,inactive,inactive,inactive,inactive,inactive,inactive,4.2% and -8.56%,inactive,7.32% (inactive) and -4.27% (inactive),inactive,inactive,inactive,-2.3% (inactive) and -1.06% (inactive),inactive
Brc1ccc(-c2ccccc2)cc1,> 92 µM (inactive),-19.3% (inactive),inactive,inactive,inactive,inactive,inactive,inactive,inactive,inactive,inactive,inactive,4.33%,inactive,–,–,–,inactive,1.6% (inactive),inactive
Oc1ccc(O)c2c(O)cccc12,–,-30.1% (inactive),–,inactive,50.1 µM (active),inactive,–,–,–,50.1 µM (active),–,–,-16.7%,inactive,-24.9% (inactive),23.7 µM (active),–,–,1.1% (inactive),inactive
CCc1ccc(C(c2ccc(CC)cc2)C(Cl)Cl)cc1,> 92 µM (inactive),–,inactive,inactive,inactive,inactive,inactive,inactive,inactive,inactive,inactive,inactive,–,inactive,13.5% (inactive),inactive,inactive,inactive,1.82% (inactive),inactive
CC(=O)OC(C(=O)c1ccccc1)c1ccccc1 (stereo unspecified),> 92 µM (inactive),-7.31% (inactive),inactive,inactive,inactive,inactive,inactive,inactive,inactive,inactive,inactive,inactive,-6.96%,inactive,4.95% (inactive),–,inactive,inactive,1.59% (inactive),inactive
C=CC(=O)CC,> 92 µM (inactive),4.36% (inactive),inactive,inactive,inactive,inactive,inactive,inactive,inactive,inactive,inactive,inactive,-11.5%,inactive,9.8% (inactive),inactive,inactive,inactive,9.91% (inactive),inactive

# From PubChem BioAssay (NCATS)
